Test results from PubChem BioAssay (NCATS).
Records with an inconclusive call do not appear. Activity calls are given as the source filed them. Unless noted, calls follow the shape of the dose curve; as a rule, active = well fitted curve in the direction sought with a large enough effect; inconclusive = small, poorly fitted or top-dose-only effect, or another doubt; inactive = no such curve, though single readings can be large; an effect the other way counts as inactive or inconclusive.

Columns and labels:
[1] = biological target: Lysosomal acid glucosylceramidase (Homo sapiens) (UniProt P04062); assay: Glucocerebrosidase-p2 (AID 348; in the data active = potency below about 10 µM; also: potency is read from the fitted curve at half-maximal effect); conditions: purified GBA, blue fluorogenic substrate, 40 min
Sequence of Lysosomal acid glucosylceramidase (Homo sapiens) (P04062 whole entry, looked up): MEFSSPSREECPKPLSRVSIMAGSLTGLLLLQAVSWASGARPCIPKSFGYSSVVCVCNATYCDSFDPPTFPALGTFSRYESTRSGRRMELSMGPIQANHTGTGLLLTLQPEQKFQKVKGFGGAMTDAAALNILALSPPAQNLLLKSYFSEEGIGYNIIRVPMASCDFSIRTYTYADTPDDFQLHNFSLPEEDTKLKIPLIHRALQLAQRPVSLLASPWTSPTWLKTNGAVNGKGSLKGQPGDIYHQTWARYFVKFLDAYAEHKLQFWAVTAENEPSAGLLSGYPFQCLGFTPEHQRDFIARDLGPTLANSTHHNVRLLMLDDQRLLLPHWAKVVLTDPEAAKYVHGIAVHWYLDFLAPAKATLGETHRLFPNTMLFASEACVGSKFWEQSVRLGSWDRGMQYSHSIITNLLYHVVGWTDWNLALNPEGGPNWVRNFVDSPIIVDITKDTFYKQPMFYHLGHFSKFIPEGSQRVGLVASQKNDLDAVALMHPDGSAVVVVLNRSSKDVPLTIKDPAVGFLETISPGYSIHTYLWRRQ
Method in brief: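 Compounds titrated from 0.6 nM upwards against 0.2 nM enzyme in pH 5.9 citric acid/KH2PO4, taurocholate, tween-20; blue fluorogenic substrate 80 uM, 40 min room temperature, stopped and read Ex 365/Em 440 for AC50.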

[2] = AP1 Signaling Pathway (AID 357; active = well fitted curve in either direction with a large enough effect, not every such curve was filed as active;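 also: ME-180 reporter cells stimulated with EGF at its EC50 level; % is scaled to controls: 0 for no effect and ±100 for the full control effect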); conditions: ME-180 AP-1-bla reporter, EGF-induced, beta-lactamase ratio, 5 h; at 7.69 µM (top of the series) unless noted
Method in brief: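 Beta-lactamase reporter under AP-1 response element, ME-180 background. Stimulus: EC50 EGF. Compound exposure 5 h, 37 °C. Detection: CCF4, 2.5 h RT, 460/530 nm. Values: AC50 from titration.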

[3] = biological target: Cytochrome P450 1A2 (Homo sapiens) (UniProt P05177); assay: p450-cyp1a2 (AID 410; calls by dose curve; also: potency is read from the fitted curve at half-maximal effect); conditions: recombinant CYP1A2, luciferin-ME demethylation, luminescence; series mostly up to 57 µM
Sequence of Cytochrome P450 1A2 (Homo sapiens) (P05177 whole entry, looked up): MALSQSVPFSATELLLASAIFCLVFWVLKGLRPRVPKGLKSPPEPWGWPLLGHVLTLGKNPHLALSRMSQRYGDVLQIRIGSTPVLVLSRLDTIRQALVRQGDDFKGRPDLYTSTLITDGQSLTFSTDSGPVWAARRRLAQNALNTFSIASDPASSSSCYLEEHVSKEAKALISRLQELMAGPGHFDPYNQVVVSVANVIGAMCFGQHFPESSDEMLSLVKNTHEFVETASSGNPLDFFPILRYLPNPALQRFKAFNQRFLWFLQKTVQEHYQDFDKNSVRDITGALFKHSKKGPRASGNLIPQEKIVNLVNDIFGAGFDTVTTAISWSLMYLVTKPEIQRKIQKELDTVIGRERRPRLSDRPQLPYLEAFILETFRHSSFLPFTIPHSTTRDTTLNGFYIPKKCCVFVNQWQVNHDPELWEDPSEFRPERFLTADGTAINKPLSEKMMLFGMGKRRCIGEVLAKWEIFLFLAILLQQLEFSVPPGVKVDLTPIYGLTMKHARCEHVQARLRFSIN
Method in brief: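 Human CYP1A2 (20nM) demethylated Luciferin-ME at its Km (100uM) in 100mM KPO4. After 10 min compound preincubation, NADPH regeneration ran the reaction 60 min at room temperature. Luciferin was read by luminescence, normalized to 57 uM furafylline.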

[4] = NFAT Signaling Pathway (AID 444; active = well fitted curve in either direction with a large enough effect, not every such curve was filed as active;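 also: carbachol stimulus at about its EC50 of 1 µM final; % is scaled to controls: 0 for no effect and ±100 for the full control effect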); conditions: Jurkat NFAT-bla M1, carbachol, beta-lactamase ratio, 5 h; at 7.69 µM (top of the series) unless noted
Method in brief: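 Read-out: CCF4 FRET ratio (460 nm/530 nm) after 1 h RT dye loading, used for %activity and AC50 from titration series. Cells: Jurkat NFAT-β-lactamase/M1 line, treated with compound plus 1 uM carbachol for 5 h, 37 °C.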

[5] = Stat Signaling Pathway (AID 446; active = well fitted curve in either direction with a large enough effect, not every such curve was filed as active;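 also: ME-180 cervical cancer cells given 40 pM IL-6 alongside compound; SIE-controlled beta-lactamase reporter measured as 460/530 nm FRET emission ratio; % is scaled to controls: 0 for no effect and ±100 for the full control effect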); conditions: ME-180 SIE beta-lactamase reporter, IL-6 stimulated, 5 h; at 7.69 µM (top of the series) unless noted
Method in brief: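 ME-180 SIE-bla cells; overnight plating; cpd + IL-6 40 pM, 5 h, 37 C; LiveBLAzer 2.5 h RT; 460/530 nm emission ratio. Normalized to 300 pM IL-6 and 125 nM JAK inhibitor controls.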

[6] = biological target: Glucocorticoid receptor (Homo sapiens) (UniProt P04150); assay: GR-GFP Redistribution (AID 450;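 active = compounds whose dose series gives a full or clear partial fitted curve of increased nuclear translocation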; also: potency is read from the fitted curve at half-maximal effect); conditions: U2OS GR-GFP nuclear translocation, laser cytometry, 2 h
Sequence of Glucocorticoid receptor (Homo sapiens) (P04150 whole entry, looked up, the tested form may be a part): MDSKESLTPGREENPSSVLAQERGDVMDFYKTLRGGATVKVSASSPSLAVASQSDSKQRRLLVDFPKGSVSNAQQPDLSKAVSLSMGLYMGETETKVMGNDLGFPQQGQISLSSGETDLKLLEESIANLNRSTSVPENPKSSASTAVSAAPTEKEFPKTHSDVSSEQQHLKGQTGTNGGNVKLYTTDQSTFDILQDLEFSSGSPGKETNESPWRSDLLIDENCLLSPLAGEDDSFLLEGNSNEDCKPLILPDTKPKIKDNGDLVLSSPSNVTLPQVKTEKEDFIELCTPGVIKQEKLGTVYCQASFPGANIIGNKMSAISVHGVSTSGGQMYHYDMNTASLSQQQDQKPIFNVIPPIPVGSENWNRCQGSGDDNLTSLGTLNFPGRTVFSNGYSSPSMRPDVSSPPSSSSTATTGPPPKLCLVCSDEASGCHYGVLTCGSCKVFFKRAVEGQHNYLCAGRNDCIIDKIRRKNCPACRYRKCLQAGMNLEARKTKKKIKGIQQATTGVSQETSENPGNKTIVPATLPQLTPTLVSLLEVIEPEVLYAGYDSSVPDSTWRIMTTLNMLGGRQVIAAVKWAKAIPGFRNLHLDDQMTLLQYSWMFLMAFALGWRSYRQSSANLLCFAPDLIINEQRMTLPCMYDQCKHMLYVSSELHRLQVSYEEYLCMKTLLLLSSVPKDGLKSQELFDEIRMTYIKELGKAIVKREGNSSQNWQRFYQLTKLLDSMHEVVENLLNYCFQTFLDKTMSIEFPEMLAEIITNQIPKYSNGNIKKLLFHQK

[7] = biological target: Glucocorticoid receptor (Homo sapiens) (UniProt P04150); assay: GR-EFC Redistribution (AID 451; calls by dose curve; also: potency is read from the fitted curve at half-maximal effect); conditions: CHO-K1 GR-EFC translocation, beta-gal luminescence, 2 h
Method in brief: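 Translocation of GR-ED fusion to nuclear EA restores b-gal, read by luminescence after 1 h room-temperature detection. Engineered CHO-K1 biosensor cells, 1,000/well, exposed 2 h at 37 C to titrations up to 46 uM final.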

[8] = biological target: Mitogen-activated protein kinase 10 (Mus musculus) (UniProt Q61831); assay: JNK3 AlphaScreen Assay (AID 530; active = well fitted curve in either direction with a large enough effect, not every such curve was filed as active;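 also: kinase came from lysate of stimulated human HepG2 cells; signal reports phosphorylation of biotinylated GST-cJun 1-79 at Ser73 with 10 µM ATP; % is scaled to controls: 0 for no effect and ±100 for the full control effect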); conditions: JNK3 lysate, c-Jun phosphorylation; series mostly up to 57.1 µM
Method in brief: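 Room-temperature AlphaScreen kinase assay; pre-activated HepG2 lysate as JNK3 source, biotin-GST-cJun(1-79) substrate, 10 uM ATP, compound 15 min preincubation.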

[9] = biological target: 3',5'-cyclic-AMP phosphodiesterase 4B (Homo sapiens) (UniProt Q07343); assay: qHTS Assay for Inhibitors of PDE-IV (AID 607; active = well fitted activation curve with a large enough effect in the main read-out, with a control signal flat, not every such curve was filed as active; also: % of control where 0% means no effect); conditions: HEK293 ACTOne CNG channel cells, membrane potential fluorescence; series mostly up to 22.9 µM
Sequence of 3',5'-cyclic-AMP phosphodiesterase 4B (Homo sapiens) (Q07343 whole entry, looked up): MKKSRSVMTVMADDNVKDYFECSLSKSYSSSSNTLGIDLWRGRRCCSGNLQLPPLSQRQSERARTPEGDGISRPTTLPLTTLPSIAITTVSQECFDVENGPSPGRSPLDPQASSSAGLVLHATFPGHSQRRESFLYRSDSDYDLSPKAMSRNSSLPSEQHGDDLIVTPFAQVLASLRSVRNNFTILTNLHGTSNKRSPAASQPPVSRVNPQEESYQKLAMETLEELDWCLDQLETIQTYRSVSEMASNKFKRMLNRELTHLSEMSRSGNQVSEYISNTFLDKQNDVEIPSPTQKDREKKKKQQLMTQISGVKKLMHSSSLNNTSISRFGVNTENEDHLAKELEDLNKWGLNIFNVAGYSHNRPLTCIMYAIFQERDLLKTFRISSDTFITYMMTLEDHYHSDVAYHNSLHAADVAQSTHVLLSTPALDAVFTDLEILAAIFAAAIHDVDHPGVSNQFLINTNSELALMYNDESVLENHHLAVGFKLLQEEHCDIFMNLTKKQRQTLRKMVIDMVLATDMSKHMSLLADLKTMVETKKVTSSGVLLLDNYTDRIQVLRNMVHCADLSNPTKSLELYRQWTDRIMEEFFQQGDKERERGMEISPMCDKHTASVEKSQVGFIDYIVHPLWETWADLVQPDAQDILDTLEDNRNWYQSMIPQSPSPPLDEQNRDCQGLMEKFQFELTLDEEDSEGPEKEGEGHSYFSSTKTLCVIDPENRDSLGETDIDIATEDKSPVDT
Method in brief: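 ACTOne HEK293 cells carry a modified cAMP-gated CNG channel and express endogenous PDE4; plated 1000 cells/well, compounds up to 22.9 uM final. Membrane-potential dye fluorescence (ex 535/em 590) was read; parental cells received 10 uM forskolin + 100 uM RO 20-1724.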

[10] = biological target: Cytochrome P450 3A4 (Homo sapiens) (UniProt P08684); assay: qHTS Assay for Inhibitors and Substrates of Cytochrome P450 3A4 (AID 884); conditions: recombinant CYP3A4, Luciferin-PPXE luminescence; series mostly up to 57.1 µM; also: potency is read from the fitted curve at half-maximal effect; nearly all actives have a fitted effect of over 50% in size
Sequence of Cytochrome P450 3A4 (Homo sapiens) (P08684 whole entry, looked up): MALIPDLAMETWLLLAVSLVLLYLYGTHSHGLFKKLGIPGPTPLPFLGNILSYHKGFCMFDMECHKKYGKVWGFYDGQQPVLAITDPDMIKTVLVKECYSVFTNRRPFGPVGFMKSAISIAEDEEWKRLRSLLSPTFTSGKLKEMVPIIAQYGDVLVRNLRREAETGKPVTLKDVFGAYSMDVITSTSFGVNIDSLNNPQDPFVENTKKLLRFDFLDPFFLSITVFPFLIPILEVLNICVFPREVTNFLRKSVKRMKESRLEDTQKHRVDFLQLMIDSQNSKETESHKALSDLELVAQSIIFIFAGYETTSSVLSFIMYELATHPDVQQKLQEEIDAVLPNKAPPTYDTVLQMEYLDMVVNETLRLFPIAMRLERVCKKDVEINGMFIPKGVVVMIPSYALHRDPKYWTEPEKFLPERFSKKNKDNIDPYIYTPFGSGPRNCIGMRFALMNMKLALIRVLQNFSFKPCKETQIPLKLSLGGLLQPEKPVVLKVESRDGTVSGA
Method in brief: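 20 nM human CYP3A4 with 25 uM Luciferin-PPXE (at KM) in 200 mM KPO4, preincubated 10 min with compound; NADPH regeneration started a 60 min RT reaction. Luciferin detected by luminescence, normalized to 57 uM ketoconazole as full inhibition.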

[11] = biological target: Cytochrome P450 3A4 (Homo sapiens) (UniProt P08684); assay: qHTS Assay for Activators of Cytochrome P450 3A4 (AID 885); conditions: recombinant CYP3A4, Luciferin-PPXE luminescence, 60 min; series mostly up to 57.1 µM; also: nearly all actives have a fitted effect of over 65% in size
Method in brief: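 20nM CYP3A4 + 25uM Luciferin-PPXE (=KM), 200mM KPO4; cpd 10 min RT; NADPH regen, 60 min RT; stop w/ detection buffer, 20 min; luminescence. Normalized to 57 uM ketoconazole.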

[12] = qHTS Assay for Identification of Small Molecule Agonists for Hypoxia Response Element Signaling Pathway (AID 914; active = well fitted activation curve with a large enough effect in the signal ratio, with a control signal flat, not every such curve was filed as active; the % refers to the signal ratio; also: % of control where 0% means no effect); conditions: ME-180 (cervical carcinoma) HRE-bla reporter, beta-lactamase ratio, CoCl2, 17 h; activation: hits give high values
Method in brief: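 Read-out: CCF4 FRET ratio of 460nm to 530nm emission (excitation 405nm) after 2.5 hours at room temperature, taken from HRE-bla ME-180 cells that had been exposed to compound and EC50 CoCl2 for 17 hours.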

[13] = biological target: Ubiquitin carboxyl-terminal hydrolase 1 (Homo sapiens) (UniProt O94782); assay: Inhibitors of USP1/UAF1: Pilot qHTS (AID 504865); conditions: purified USP1/UAF1, Ub-rhodamine cleavage fluorescence; series mostly up to 54.9 µM;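 also: rhodamine fluorescence freed from ubiquitin-rhodamine substrate followed over time; top concentration of the series differs between compounds; % is scaled to controls: 0 for no effect and ±100 for the full control effect; nearly all actives have a fitted effect of over 35% in size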
Sequence of Ubiquitin carboxyl-terminal hydrolase 1 (Homo sapiens) (O94782 whole entry, looked up): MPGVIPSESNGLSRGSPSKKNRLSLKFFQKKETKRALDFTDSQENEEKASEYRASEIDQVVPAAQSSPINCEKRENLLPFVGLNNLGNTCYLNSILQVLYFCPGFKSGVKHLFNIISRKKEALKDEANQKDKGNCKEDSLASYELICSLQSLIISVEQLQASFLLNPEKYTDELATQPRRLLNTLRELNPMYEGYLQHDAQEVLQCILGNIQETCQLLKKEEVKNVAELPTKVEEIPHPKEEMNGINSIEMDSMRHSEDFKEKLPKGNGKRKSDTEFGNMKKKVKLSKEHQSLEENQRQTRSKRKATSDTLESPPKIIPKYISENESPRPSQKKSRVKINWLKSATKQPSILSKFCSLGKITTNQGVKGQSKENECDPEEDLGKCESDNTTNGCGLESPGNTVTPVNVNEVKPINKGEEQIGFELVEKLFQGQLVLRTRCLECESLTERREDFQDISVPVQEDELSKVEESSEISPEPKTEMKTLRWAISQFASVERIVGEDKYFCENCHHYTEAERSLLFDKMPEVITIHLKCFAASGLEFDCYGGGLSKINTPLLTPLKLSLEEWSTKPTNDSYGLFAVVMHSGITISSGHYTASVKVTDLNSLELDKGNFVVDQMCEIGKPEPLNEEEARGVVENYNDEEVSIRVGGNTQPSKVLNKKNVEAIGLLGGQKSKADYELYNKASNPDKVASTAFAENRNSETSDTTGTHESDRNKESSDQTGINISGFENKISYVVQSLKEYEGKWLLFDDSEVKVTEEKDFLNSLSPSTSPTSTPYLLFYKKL
Method in brief: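 1nM USP1/UAF1 + cpd, 15 min RT; start w/ Ub-Rho 150nM final; kinetic FL 480/540 nm, 6 reads q60 s. Buffer 50mM HEPES pH 7.8, 0.5mM EDTA, 1mM TCEP, 0.01% Tween-20, 0.1 mg/ml BSA.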

[14] = Primary qHTS for small molecule stabilizers of the endoplasmic reticulum resident proteome: Secreted ER Calcium Modulated Protein (SERCaMP) assay (AID 1508630); conditions: SH-SY5Y GLuc-SERCaMP (Gaussia luciferase released on ER calcium loss) secretion, thapsigargin, luminescence; series mostly up to 38.4 µM; also: % is scaled to controls: 0 for no effect and ±100 for the full control effect
Method in brief: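 GLuc-SERCaMP-expressing SH-SY5Y cells, pretreated 16 h with compound, are challenged with thapsigargin to empty ER calcium stores; after 4 h, coelenterazine is added directly to the medium and luminescence is imaged.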

[15] = biological target: Dual specificity protein kinase CLK4 (Homo sapiens) (UniProt Q9HAZ1); assay: qHTS Assay for Inhibitors of CDC-like Kinase 4 (ADP-FP Assay) (AID 1795); conditions: Transcreener ADP fluorescence polarization; series mostly up to 50 µM;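 also: recombinant human CLK4 phosphorylating RS repeat peptide at 1 µM ATP; % is scaled to controls: 0 for no effect and ±100 for the full control effect; nearly all actives have a fitted effect of over 60% in size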
Sequence of Dual specificity protein kinase CLK4 (Homo sapiens) (Q9HAZ1 whole entry, looked up): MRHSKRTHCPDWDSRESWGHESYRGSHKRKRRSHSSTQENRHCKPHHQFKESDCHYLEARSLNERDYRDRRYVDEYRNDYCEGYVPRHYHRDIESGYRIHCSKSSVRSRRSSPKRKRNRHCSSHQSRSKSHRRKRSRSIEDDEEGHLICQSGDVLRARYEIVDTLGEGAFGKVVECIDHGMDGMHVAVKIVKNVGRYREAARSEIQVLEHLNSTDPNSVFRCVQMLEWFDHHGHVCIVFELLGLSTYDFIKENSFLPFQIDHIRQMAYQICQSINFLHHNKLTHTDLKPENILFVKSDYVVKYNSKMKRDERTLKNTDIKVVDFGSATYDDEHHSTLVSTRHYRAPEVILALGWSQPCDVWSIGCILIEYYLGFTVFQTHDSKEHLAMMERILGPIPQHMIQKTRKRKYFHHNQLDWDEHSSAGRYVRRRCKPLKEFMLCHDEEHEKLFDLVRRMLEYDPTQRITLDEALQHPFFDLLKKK
Method in brief: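 FP readout: Orange Transcreener ADP2 tracer (4 nM) plus ADP antibody, read after 30 min at room temperature. Kinase step: 6.25 nM Clk4, 100 uM RS peptide, 1 uM ATP, pH 7.5, 1 h.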

[16] = Confirmation and Secondary Assay for Modulators of Hemoglobin Beta Chain Splicing at IVS2 654 locus (AID 910); conditions: HeLa EGFP-654 splicing reporter, GFP fluorescence, 48 h; series mostly up to 38.3 µM;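 also: HeLa cells stably carrying EGFP split by mutant beta-globin IVS2-654 intron; per-well total GFP intensity by laser scanning cytometry after 2-day treatment; % of control where 0% means no effect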
Method in brief: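 Readout: per-well total peak green fluorescence (488 nm ex, 500–520 nm em) from objects 5–250 µm, reflecting correct splicing of an EGFP-654 reporter. Compounds were applied for 2 days at 37 °C to overnight-plated HeLa EGFP-654 cells; controls were DMSO and 500 nM IVS2-654 PNA.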

[17] = Confirmation and Secondary Assay for Modulators of Hemoglobin Beta Chain Splicing at IVS2 705 locus (AID 930); conditions: HeLa EGFP-705 splicing reporter, GFP fluorescence, 48 h; series mostly up to 38.3 µM;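 also: HeLa cells stably expressing the EGFP-705 splicing reporter; GFP fluorescence per well restored by corrected splicing of the IVS2-705 intron in EGFP; % of control where 0% means no effect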
Method in brief: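 HeLa EGFP-705 reporter; 500 cells/well, o/n 37C 5% CO2; cpd 2 d; 488 ex/500-520 em laser scan; total peak GFP intensity/well. Ref: 500 nM […] antisense PNA.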

[18] = biological target: Cytochrome P450 2D6 (Homo sapiens) (UniProt P10635); assay: qHTS Assay for Inhibitors and Substrates of Cytochrome P450 2D6 (AID 891); conditions: recombinant CYP2D6, luciferin-ME EGE luminescence; series mostly up to 57.1 µM; also: potency is read from the fitted curve at half-maximal effect; nearly all actives have a fitted effect of over 60% in size
Method in brief: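 Human CYP2D6 (5 nM) with 30 uM Luciferin-ME EGE (at Km) in 100 mM KPO4, compound preincubated 10 min, then NADPH regeneration system for 60 min at room temperature. Luciferin read by luminescence; normalized to 1.43 uM quinidine.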

[19] = biological target: Cytochrome P450 2C19 (Homo sapiens) (UniProt P33261); assay: qHTS Assay for Inhibitors and Substrates of Cytochrome P450 2C19 (AID 899); conditions: recombinant CYP2C19, luciferin-H EGE luminescence; series mostly up to 57.1 µM; also: potency is read from the fitted curve at half-maximal effect; nearly all actives have a fitted effect of over 60% in size
Sequence of Cytochrome P450 2C19 (Homo sapiens) (P33261 whole entry, looked up): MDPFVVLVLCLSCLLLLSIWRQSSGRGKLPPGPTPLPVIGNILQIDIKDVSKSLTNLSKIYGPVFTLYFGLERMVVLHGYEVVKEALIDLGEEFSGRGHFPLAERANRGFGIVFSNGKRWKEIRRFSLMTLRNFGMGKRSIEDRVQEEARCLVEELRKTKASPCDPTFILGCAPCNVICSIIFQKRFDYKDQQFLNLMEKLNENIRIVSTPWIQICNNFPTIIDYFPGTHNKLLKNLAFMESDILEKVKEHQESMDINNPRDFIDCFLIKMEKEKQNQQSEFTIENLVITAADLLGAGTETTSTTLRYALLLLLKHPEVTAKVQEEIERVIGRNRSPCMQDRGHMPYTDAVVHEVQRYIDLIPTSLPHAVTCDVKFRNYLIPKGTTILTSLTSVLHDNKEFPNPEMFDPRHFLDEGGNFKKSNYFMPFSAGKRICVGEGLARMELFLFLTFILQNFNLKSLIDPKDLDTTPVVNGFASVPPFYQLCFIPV
Method in brief: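 Luminescence readout of luciferin formed from 10uM Luciferin-H EGE (KM level) by 5 nM CYP2C19 in 50mM KPO4. 60 min NADPH-driven reaction at 37C after 10 min compound preincubation; data scaled to 57uM ketoconazole inhibition.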

c1ccc(CNc2ncncc2-c2ccoc2)cc1
inactive: Potency [1] > 11.4 µM | activity change, negative = inhibition [2] 9.24% | activity change, negative = inhibition [4] 17% | activity, negative = inhibition [5] -8.66% | Potency [6] > 46 µM | Potency [7] > 46 µM | Potency [8] | Potency [9] | Potency [11] | activation [12] 1.1% | Potency [13] | outcome [14]
active: Potency [3] 5.01 µM | Potency [10] 2 µM

COc1ccc2[nH]cc(CCNc3cc(-c4ccccc4CN(C)C)ncn3)c2c1
inactive: activity change, negative = inhibition [2] 14.9% | activity change, negative = inhibition [4] -12.7% | activity, negative = inhibition [5] 6.88% | Potency [6] > 46 µM | Potency [7] > 46 µM | Potency [8] | Potency [9] | Potency [15] | Potency [13] | outcome [14]

c1cncc(-c2ccc3ncnc(N4CCNCC4)c3c2)c1
inactive: Potency [1] > 11.4 µM | activity change, negative = inhibition [2] 8.97% | activity change, negative = inhibition [4] 26.4% | activity, negative = inhibition [5] 0.928% | Potency [6] > 46 µM | Potency [7] > 46 µM | Potency [8] | Potency [9] | Potency [11] | Potency [16] | outcome [17] | Potency [13] | outcome [14]
active: Potency [3] 1.26 µM

CN(C)Cc1ccccc1-c1nccc(NC2CC2)n1
inactive: Potency [1] > 11.4 µM | activity change, negative = inhibition [2] -4.26% | activity change, negative = inhibition [4] 1.25% | activity, negative = inhibition [5] 5.09% | Potency [6] > 46 µM | Potency [7] > 46 µM | Potency [8] | Potency [9] | Potency [11] | Potency [16] | outcome [17] | Potency [13] | outcome [14]
active: Potency [3] 1.58 µM | Potency [18] 0.631 µM

FC(F)(F)c1ccccc1-c1cc(NCc2cccs2)ncn1
inactive: activity change, negative = inhibition [2] -3.47% | activity change, negative = inhibition [4] -14.8% | activity, negative = inhibition [5] 5.97% | Potency [6] > 46 µM | Potency [8] | Potency [9] | Potency [15] | Potency [13] | outcome [14]
active: Potency [3] 3.98 µM | Potency [19] 0.794 µM

COc1ccc(CNc2ccnc(-c3cccnc3)n2)c(OC)c1
active: Potency [3] 0.316 µM | Potency [10] 0.631 µM | Potency [19] 2 µM
inactive: Potency [1] > 11.4 µM | activity change, negative = inhibition [2] -5.2% | activity change, negative = inhibition [4] -0.132% | activity, negative = inhibition [5] -2.65% | Potency [6] > 46 µM | Potency [7] > 46 µM | Potency [9] | Potency [11] | Potency [13] | outcome [14]
